Unmarked numbers belong to inactive results.

In this test the test system is Madurella mycetomatis MM55. The test is described as follows: percent growth relative to solvent control; higher = less inhibition, active = 20 or less. Particulars: 100 µM; 7 days.
For the compound `Nc1ncc(-c2ccc(C(F)(F)F)nc2)cc1-c1ccc(C(F)(F)F)nc1`, the percent growth was 94.5%.
The figure for `Cc1cccnc1NC(=O)c1cccc(OCc2c(C)noc2C)c1` is 85.1%; for `Nc1nccc2ccc(Oc3ccncc3)cc12` it is 71.5%; for `COc1nc2ccc(Br)cc2cc1[C@@H](c1ccccc1)[C@@](O)(CCN(C)C)c1cccc2ccccc12` it is 100%.
For `Cc1ccc2oc(-c3cc(NC(=O)Cc4ccccc4)ccc3Cl)nc2c1` the value was 96%; for `NCCCC(N)(C(=O)O)C(F)F` (centres undefined), 133%; for `Cc1nnc(NC(=O)c2cn(-c3ccccc3)nc2-c2ccccc2C)o1`, 92.6%.
Consider `Cc1cc2ccccc2n1CC(=O)N1CC(C(=O)N2CCCCC2)Oc2ccccc21` (centres undefined), for which the percent growth is 82.1%.
For `CC(=O)NC[C@@H]1CN(c2ccc(N3CCOCC3)c(F)c2)C(=O)O1` the value was 107%; for `COC(=O)c1c(NC(=O)c2cc3ccccc3oc2=O)sc2c1CCN(Cc1ccccc1)C2`, 111%.
In the case of `CS(=O)(=O)N1CCC(CCn2nc(Cc3cccc4ccccc34)c3c(N)ncnc32)CC1`, the percent growth is 81.9%.
The figure for `O=C(Nc1cnc2ccccc2c1)c1cccc(-n2cnnn2)c1` is 94.2%.
Consider `CCOC(=O)c1cc(-c2csc(Nc3c(C)cc(C)cc3C)n2)on1`, for which the percent growth was 92.2%.
For the compound `CC(=O)Nc1ccc(NC(=O)c2cc(-c3cc(Cl)ccc3O)[nH]n2)cc1`, the percent growth is 155%.
The figure for `COc1cc(C(F)(F)F)nc2ccc(C)c(N)c12` is 77.1%; for `CC(C)(C)CN1C(=O)C(c2ccccc2)(c2ccccc2)N=C1N` it is 66.1%; for `O=C(Nc1ccc2c(c1)B(O)OC2)c1ccccc1C(F)(F)F` it is 150%.
For `Clc1ccc(CCNc2cc(-c3ccccc3)nc3ncnn23)cc1` the value was 108%; for `FC(F)(F)c1cccc(-c2nc3c(NCc4ccncc4)nccc3[nH]2)c1`, 72.4%; for `CC[C@@H]([C@H](C)O)n1ncn(-c2ccc(N3CCN(c4ccc(OC[C@@H]5CO[C@@](Cn6cncn6)(c6ccc(F)cc6F)C5)cc4)CC3)cc2)c1=O`, 0.417% (active).
As to `NS(=O)(=O)c1cncc(-c2ccc3nccc(-c4cn[nH]c4)c3n2)c1`, the percent growth is 143%.
For the compound `C[C@H](C(N)=O)N1CCCC[C@@H]1c1ccc(OCc2cccc(F)c2)cc1`, the percent growth was 92%.
On to `CCc1ccccc1-n1c(C)cn2c3c(=O)n(C(C(=O)OC)C(C)C)c(=O)n(C)c3nc12` (centres undefined), for which the percent growth is 79.9%.
Turning to `C[C@H]1COc2c(N3CCN(C)CC3)c(F)cc3c(=O)c(C(=O)O)cn1c23`, the percent growth is 89.5%.

These data come from the supplement of paper PMC5940239.
